Source: PubChem BioAssay
E coli Lon inh: E. coli protease La inhibition; purified E. coli Lon protease, fluorescence polarization; P0A9M0; 360,000 tested, 0.42% active; inhibition, % at 7.94 µM; in the data active means inhibition above about 13%, passing the limit was not always enough;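 further: 0% = enzyme with probe and DMSO and 100% = no enzyme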
PAFAH1B2 inh: inhibitors of human PAFAH1B2 | P68402 | recombinant PAFAH1B2, FP-rhodamine activity probe, fluorescence polarization | inhibition, % at 3.39 µM | 340,000 tested, 1.2% active | AID 492953;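 active means inhibition above the mean of all tested compounds plus 3 SD, cut at about 24% in these data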;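 further: 0% = enzyme with DMSO and 100% = wells lacking PAFAH1B2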
PAFAH1B3 inh: inhibitors of human PAFAH1B3. recombinant PAFAH1B3, FP-rhodamine probe, fluorescence polarization. Q15102. inhibition, % at 3.39 µM. 340,000 tested, 0.28% active;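 active means inhibition above the screen-wide average of all tested compounds plus 3 SD, cut at about 25% in these data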;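 further: 0% = enzyme with DMSO only and 100% = wells lacking PAFAH1B3 protein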
PAFAH2 FP inh: PAFAH2 (human) inhibition | 340,000 tested, 0.99% active | recombinant PAFAH2, FP-rhodamine activity probe, fluorescence polarization | Q99487 | inhibition, % at 3.39 µM;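 active means inhibition above the mean over all tested compounds plus 3 SD, cut at about 30% in these data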;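 further: inhibitors block probe labeling of enzyme so polarization drops; 0% = enzyme with DMSO and 100% = wells lacking PAFAH2 protein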
Rin1-Abl PPI inh: blocks binding of human Rin1 to Abl; P00519+Q13671; TR-FRET Rin1/Abl binding, biochemical; inhibition, % at 7.35 µM; 360,000 tested, 0.4% active; AID 588664; in the data active means inhibition above about 5%, passing the limit was not always enough
pPAFAH inh: inhibitors of human plasma PAF acetylhydrolase (pPAFAH). Q13093. recombinant pPAFAH, FP-rhodamine probe fluorescence polarization. inhibition, % at 3.39 µM. 330,000 tested, 1.5% active;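 active means inhibition above the mean inhibition across the screen plus 3 SD, cut at about 25% in these data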;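 further: inhibitors block binding of the rhodamine activity-based probe so polarization drops; 0% = enzyme with DMSO and 100% = wells lacking pPAFAH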
Target sequence (Q13093 whole entry, looked up): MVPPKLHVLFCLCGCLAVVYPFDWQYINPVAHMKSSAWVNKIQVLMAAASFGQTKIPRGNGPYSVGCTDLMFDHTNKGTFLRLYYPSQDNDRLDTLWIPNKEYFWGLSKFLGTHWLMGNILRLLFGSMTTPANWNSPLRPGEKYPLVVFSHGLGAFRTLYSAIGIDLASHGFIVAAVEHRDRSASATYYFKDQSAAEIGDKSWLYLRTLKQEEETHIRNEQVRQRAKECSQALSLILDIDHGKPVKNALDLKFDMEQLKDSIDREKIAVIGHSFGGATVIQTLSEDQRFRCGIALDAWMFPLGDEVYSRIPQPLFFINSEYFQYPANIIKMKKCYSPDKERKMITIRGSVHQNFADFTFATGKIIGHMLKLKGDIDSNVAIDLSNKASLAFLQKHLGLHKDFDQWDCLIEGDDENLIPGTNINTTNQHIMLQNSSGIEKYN
Numbers without * were called inactive; . = no result shown. Only some compounds are listed: those with a hit (about 3.1% of all), similar ones and a draw of the others.

SMILES	E coli Lon inh	PAFAH1B2 inh	PAFAH1B3 inh	PAFAH2 FP inh	Rin1-Abl PPI inh	pPAFAH inh
CC(=O)Nc1ccc(/C=N/NC(=O)c2cc(-c3ccco3)nc3ccccc23)cc1	-9	-19	-21	-24	0	-9
Cc1ccc(F)cc1NC(=O)/C=C/c1ccc(S(=O)(=O)N2CCOCC2)cc1	-8	1	6	-5	-2	3
COCCCNC(=O)/C=C/c1ccc(Cl)cc1Cl	4	7	4	-8	-3	6
O=C(Nc1ccc(-c2csc(Nc3cccc(C(F)(F)F)c3)n2)cc1)c1cc([N+](=O)[O-])cc(C(F)(F)F)c1	-8	24	27*	48*	0	-1
C[C@H](CO)N1C[C@H](C)[C@@H](CN(C)C(=O)Nc2ccccc2)Oc2c(NC(=O)Nc3ccc(C(F)(F)F)cc3)cccc2C1=O	9	36*	6	-14	0	-3
O=c1[nH]cnc2c1c(-c1ccccc1)cn2-c1ccc(Br)cc1	-10	-3	-1	-1	2	27*
Cc1cccc(OCC(=O)OCC(=O)N2CCN(C(=O)c3ccco3)CC2)c1C	2	3	16	6	2	27*
COc1ccc(OC)c(Nc2ccc(Nc3cc(OC)ccc3OC)nn2)c1	7	-2	4	6	-3	30*
COc1ccc(/C=C/C(=O)CC(O)(c2ccccc2)C(F)(F)F)cc1 (stereo unspecified)	-10	26*	10	10	2	-4
NS(=O)(=O)c1ccc(CNC(=O)CNC(=O)c2ccc(F)cc2)cc1	-16	3	2	-2	2	-1
COc1ccc(NC(=O)CC2Nc3cc(C)c(C)cc3NC2=O)c([N+](=O)[O-])c1 (stereo unspecified)	-11	7	-5	-1	0	26*
CCOC(=O)c1cc(-c2ccccc2)sc1NC(=O)CSc1nnc(N)s1	-8	1	-2	0	3	25*
CC1=CC(=O)C=C/C1=C(/c1ccc(O)cc1C)c1ccccc1S(=O)(=O)O	-2	26*	2	-1	-1	17
O=[N+]([O-])c1cc2ncccc2c2ncccc12	-3	.	.	.	-9	.
Cn1nc(-c2ccccn2)nc2c(=O)n(C)c(=O)nc1-2	4	32*	68*	59*	42*	12
O=[N+]([O-])c1ccc(-c2nc(Nc3ccc(O)cc3)c3ccccc3n2)cc1	-15	6	18	7	0	.
COc1cc(NC(=O)Nc2nc(C(N)Cc3ccc(C(F)(F)F)cc3)cs2)cc(OC)c1OC (stereo unspecified)	0	.	.	.	1	.
N#CC1=C(N)Oc2cc(N)ccc2C1c1ccsc1 (stereo unspecified)	-1	1	7	2	0	15
COc1ccccc1CN(C(=O)CCl)C(C(=O)NC1CCCCC1)c1ccncc1 (stereo unspecified)	25*	1	9	10	-2	11
CC(=O)N1CCC(C(=O)Nc2ccc(S(=O)(=O)N3CCC(C)CC3)cc2)CC1	-1	29*	-2	8	1	-1
O=C(CSCc1ccc(Br)cc1)Nc1ccc(S(=O)(=O)N2CCOCC2)cc1	-4	14	0	2	-1	2
Cc1nc2ccc(S(=O)(=O)Nc3ccccc3C)cc2s1	-3	2	-8	0	2	33*
CC1=C(C(=O)Nc2ccc(C(=O)N3CCN(c4ccccc4F)CC3)cc2)SCCO1	4	3	4	-1	0	18
CCn1c2ccccc2c2cc(NC(=O)c3ccc(=O)oc3)ccc21	-104	.	.	.	-3	33*
CC1=C(C(=O)N2CCCCCC2)CC(CC(=O)NCCCN(C)C)C(=O)N1Cc1ccccc1 (stereo unspecified)	-6	.	.	.	2	.
O=C(OCc1cn(-c2ccc(Cl)c(Cl)c2)nn1)c1ccccc1	3	1	3	78*	0	3
O=C(O)c1ccc2oc(=O)c(S(=O)(=O)c3ccc(F)cc3)cc2c1	1	32*	-3	45*	1	-2
CC1C(=O)Nc2ccccc2N1C(=O)C1CC1 (stereo unspecified)	9	1	3	-6	-4	-1
